Drawing on ChEMBL document CHEMBL4513216, “Probing the Open Global Health Chemical Diversity Library for Multistage-Active Starting Points for Next-Generation Antimalarials” (ACS Infect Dis, 2020), this text covers INHIBITION for 71 compounds.

The campaign covered roughly 65,000 compounds. About 2,100 (3.2%) showed an effect of 50% or more. The median lay at about -52%. The sample as a whole holds a higher share of strong results than the screen did.

The test relates to Plasmodium falciparum. The test is described as follows: Screen against P. falciparum Asexual Blood Stage (ABS), at 5uM. It is filed as functional, Dd2. The note with it: tested at 5 uM.
For the compound `O=C(CC1CC1)N[C@@H]1CN(C(=O)c2ccsc2)C[C@@H]2CCCO[C@@H]21`, the INHIBITION was -17.8%.

`Cc1cnn(C2CN(CCOc3cccc(C#N)c3)C2)c1`: the INHIBITION is listed as -128%.

As for `O=C1CCCN1CC1CN(CC2CCOCC2)Cc2nccn2C1` (stereo unspecified), the INHIBITION is recorded as -87%.

For `COCCN1CCN(CC2CCCCO2)CC1` (stereo unspecified), the INHIBITION was determined as -67.3%.

For `Cc1nc(CNC(=O)Nc2ccc3c(c2)CCCN3C)sc1C`, the INHIBITION came out at 60.4%.

Regarding `COCc1cccc(CNC(=O)CN2CCCC2c2noc(C)n2)c1` (stereo unspecified), the INHIBITION is on record as -27.1%.

`COc1ncc(C2(O)CCN(Cc3c(F)cccc3F)CC2)c(OC)n1`: the INHIBITION was found to be 13.1%.

Turning to `CS(=O)(=O)NC(=O)c1ccn(-c2ccccc2Cl)n1`, the INHIBITION is on record as -38.1%.

Regarding `O=C(C1CNCCN1C(=O)CCOc1ccccc1)N1CCOCC1` (stereo unspecified), the INHIBITION is -116%.

On to `CC(C)CCC(=O)NC(C)c1nnc2n1CCCCC2` (stereo unspecified), for which the INHIBITION was -147%.

For the compound `CCCn1cc(CNCC(c2ccc(C)s2)N2CCOCC2)cn1` (stereo unspecified), the INHIBITION was 56.8%.

With `CC(C)Oc1ccccc1-c1cc(CN)ccc1F`, the INHIBITION was determined as 60.3%.

For `CC(c1ccc(F)cc1F)N1CCN(CCC(=O)O)CC1` (stereo unspecified), the INHIBITION is listed as -11.3%.

Consider `CC(C)CC(=O)N1CCC2(CC1)COCCN2Cc1ccc(F)cc1`, for which the INHIBITION is reported as -3.2%.

Turning to `COCc1ccccc1NCc1csc(NC(C)=O)n1`, the INHIBITION was -51.9%.

`NC(=O)C1(Cc2ccc(-c3ccccc3)cc2)CCCNC1` (stereo unspecified): the INHIBITION stood at 61.1%.

As for `O=C(c1cc(=O)n(-c2ccccc2)[nH]1)N1CCCC(c2ccn[nH]2)C1` (stereo unspecified), the INHIBITION is -22.8%.

In the case of `Cc1cc(Oc2ccccc2)nc(C2CCCCN2)n1` (stereo unspecified), the INHIBITION was -17.4%.

Regarding `CN(C)[C@H]1CCCCN(Cc2ccccc2Cn2cccn2)C1`, the INHIBITION stood at 51%.

Consider `CS(=O)(=O)N1CC(c2nc(N)ncc2-c2ccc(F)cc2)C1`, for which the INHIBITION was -47.4%.

Consider `CCc1ccc(CN2CCC3(CC2)C(=O)N(C)CCN3CC2CC2)cc1`, for which the INHIBITION is listed as 68.9%.

As for `CN(C)Cc1cccc(-c2cccnc2C(=O)NCc2cn(C)cn2)c1`, the INHIBITION is recorded as -167%.

Turning to `CN(C)CC(=O)N1C[C@@H]2CC[C@H](Oc3ccccc3)[C@@H]2C1`, the INHIBITION is listed as 61.8%.

Regarding `CCc1ccc2nc(C)cc(C(=O)N[C@@H]3CCCNC3)c2c1`, the INHIBITION is reported as 64.5%.

Regarding `O=C1NCCN1C1CCN(Cc2nc(-c3ccsc3)no2)CC1`, the INHIBITION is listed as -14.4%.

Take `CC(O)CN1CCC(CNCc2cccc(OC(C)C)c2)CC1` (stereo unspecified): the INHIBITION came out at 62.4%.

Turning to `COc1cc(OC)cc(C(=O)NCC(c2cccn2C)N2CCCC2)c1` (stereo unspecified), the INHIBITION is on record as 55.5%.

Take `Cc1nccn1-c1cccc(C2CCCN(C3CCCC3)C2)n1` (stereo unspecified): the INHIBITION is 1.22%.

As to `O=C1CC(c2ccncc2)c2c(sc3c2CCCC3)N1` (stereo unspecified), the INHIBITION was determined as 56.8%.

Consider `COc1ccc(CN)c(OC(F)F)c1`, for which the INHIBITION was -30%.

On to `COC[C@@]12CCC[C@@H]1CN(C(=O)CN(C)C)C2`, for which the INHIBITION is -1.68%.

Consider `O=C(c1cc(Cl)cc2cccnc12)N1CCN(CCO)CC1`, for which the INHIBITION is recorded as 30.3%.

Consider `N[C@H]1CCCN(S(=O)(=O)c2ccc(C(=O)NCC(F)F)cc2)C1`, for which the INHIBITION was -117%.

In the case of `CCN(C(=O)CCOC)C(c1ccc(Cl)cc1)c1ccccn1` (stereo unspecified), the INHIBITION worked out at -56.9%.

Consider `CCCNC(=O)C1CCCN(c2ccc3nncn3n2)C1` (stereo unspecified), for which the INHIBITION is reported as -47.2%.

As to `CN(CCc1ccncc1)CCc1nccs1`, the INHIBITION is listed as -102%.

Consider `c1csc(CN2CC3(CCN(Cc4ccsc4)C3)C2)n1`, for which the INHIBITION is listed as -42.4%.

Consider `CCCn1ccc(C(=O)Nc2ccc3c(c2)C(C)(C)C(=O)N3C)n1`, for which the INHIBITION is on record as -3.4%.

On to `c1cnc(N2CCCC(c3cncc(-n4ccnc4)n3)C2)nc1` (stereo unspecified), for which the INHIBITION turned out to be -20.6%.

On to `Cc1cc2c(cc1C)C(NC1CC1)CCCO2` (stereo unspecified), for which the INHIBITION is on record as -3.02%.

With `CC(C)N(CC1CCCN(CC(N)=O)C1)C(=O)OC(C)(C)C` (stereo unspecified), the INHIBITION is -14.8%.

Turning to `COc1ccc2c(c1)OCC(CNC1CCc3nc(C)nn3C1)=C2` (stereo unspecified), the INHIBITION is -98%.

`NC(=O)NCC(=O)N1C[C@@H]2CC[C@H]1CN(Cc1ccccc1)C2`: the INHIBITION is recorded as -9.53%.

On to `Cc1ccc(N(CCC#N)C(=O)CN2CCCC2c2cccs2)cc1` (stereo unspecified), for which the INHIBITION turned out to be 13.3%.

`COCC1c2nnn(C)c2CCN1C(=O)CCc1cccc(OC)c1` (stereo unspecified): the INHIBITION is -85.3%.

As to `COCCN1CCN(Cc2cccc(C(=O)N(C)C)c2)CC1`, the INHIBITION is on record as 7.48%.

With `O=C(NCCNC1CCCCC1)c1cccs1`, the INHIBITION is reported as -44.7%.

On to `CCC1c2ccsc2CCN1Cc1cc2c(cc1OC)OCCO2` (stereo unspecified), for which the INHIBITION stood at 67.3%.

Consider `Cn1cc(N2CC3(CCN(CC4CC4)CC3)OCC2=O)cn1`, for which the INHIBITION came to -53.1%.

For the compound `Cc1cc(CNC(=O)c2cnoc2C)c(C)o1`, the INHIBITION is reported as -78%.

For the compound `Cn1cc(CCC(=O)N2C[C@@H]3CC[C@H]2CN(Cc2ccccc2)C3)cn1`, the INHIBITION is given as 14.3%.

Consider `NC(=O)Cn1ccc(O)c(Cc2ccc(Cl)cc2Cl)c1=O`, for which the INHIBITION is -144%.

With `CCN(C(C)=O)c1nc(CN2CCCCC2Cn2cncn2)cs1` (stereo unspecified), the INHIBITION was 9.81%.

In the case of `CCN(CC)CCn1cnc(-c2ccccc2)c1-c1cnn(CC)c1`, the INHIBITION is 20.8%.

Consider `COCC1(C(=O)N[C@H]2CN(c3ccnc(C)c3)C[C@@H]2C2CC2)CCC1`, for which the INHIBITION was -51.7%.

Turning to `Cc1nn(C)c(N(C)C)c1CNCC(O)COc1cccc(F)c1` (stereo unspecified), the INHIBITION is reported as -0.711%.

Take `COc1c(CNCC(O)c2cccc(F)c2)c(C(C)C)nn1C` (stereo unspecified): the INHIBITION turned out to be 63.5%.

Take `CN(C)c1cc(C(=O)N2CCCCC2Cn2cccn2)ccn1` (stereo unspecified): the INHIBITION turned out to be -202%.

Regarding `Cc1nc(N2CCCC2)nc2c1CCN(C(=O)N1CCCC1)CC2`, the INHIBITION worked out at 47%.

`CCn1cc(-c2cc(-c3cc(CN(C)C)cs3)nc(N)c2C#N)c(C)n1`: the INHIBITION was 60.3%.

Take `CCc1nc(C)c(CC(=O)N2CCC3(CC2)OCCCC3O)c(=O)[nH]1` (stereo unspecified): the INHIBITION was -109%.

Regarding `Cc1csc(CCCNc2ccc(S(N)(=O)=O)cc2C#N)n1`, the INHIBITION is on record as -9.07%.

Consider `Cc1cnn(CCNCc2csc(-c3ccc(F)cc3)n2)c1`, for which the INHIBITION is listed as -58%.

Consider `O=C(Cc1c[nH]c2ccccc12)N1CCC(Nc2cccnn2)CC1`, for which the INHIBITION is listed as -48%.

Take `Cc1ccsc1CN(CCN(C)C)C(=O)c1ccc(C#N)nc1`: the INHIBITION is reported as 46.5%.

On to `O=S(=O)(NCC1(O)CCOc2ccccc21)c1ccc(Cl)s1` (stereo unspecified), for which the INHIBITION is -88.4%.

On to `Cc1ccc(CN(C)CC2(O)CCCN(C)C2)o1` (stereo unspecified), for which the INHIBITION amounted to 54.2%.

`CC(=O)N1CCCC1c1ccnc(Nc2cncnc2)n1` (stereo unspecified): the INHIBITION is listed as -101%.

Consider `Cc1cc(NC(=O)c2ccc(CN3CC[C@H](O)C3)cc2)ccc1F`, for which the INHIBITION is on record as 21.2%.

As for `COc1cccc(COCC(=O)N2CCCC2Cn2cccn2)c1` (stereo unspecified), the INHIBITION is reported as -10.1%.

As to `CN1CCCC(Cc2cncc(C(=O)N3CCOCC3)c2)C1` (stereo unspecified), the INHIBITION is reported as -133%.
